Drawing on PubChem BioAssay, this text covers composite z-score and z-score for 17 compounds.

The structures appear in SMILES notation. Active and inactive are the calls of the source.

A short description of assay [1]: anti-His antibody binders, primary screen, artefact control for SMM control protein annotation, biochemical, small-molecule microarray, 635 nm fluorescence (AID 1128).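 Also: score merges feature fluorescence with signal-to-noise for each printed compound spot.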 As to conditions: anti-His Alexa647 antibody binding, higher = more signal.
In assay [2] the test system is Human papillomavirus type 1a E7 protein (residues 1-88). Kind of assay: HPV1a E7 small-molecule binders, primary screen, biochemical, small-molecule microarray, residues 1-88, 635 nm (AID 1129). As to conditions: small-molecule microarray binding, fluorescence 635 nm; higher = more signal.
The target of assay [3] is Focal adhesion kinase 1 (Homo sapiens) (UniProt Q05397). Kind of assay: small-molecule microarray binders of FAK, primary screen, biochemical, 635/667 nm fluorescence, BSA, DTT (AID 1130).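 Also: composite of spot emission at 667 nm and signal to noise over triplicate slides.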 The note with it: PTK2 binding, 635 nm fluorescence, higher = more signal.
Assay [4] deals with Fibrinogen (Alexa647-labelled). Kind of assay: fibrinogen binders on compound microarrays, profiling panel, artefact control for SMM control-protein annotation, biochemical, small-molecule microarray, 635/667 nm fluorescence (AID 1131).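 Also: z-score merges 667 nm fluorescence with per-spot signal-to-noise over triplicate slides.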 The note with it: fibrinogen-A647 binding fluorescence, higher = more signal.
The target of assay [5] is Follistatin (Homo sapiens) (UniProt P19883). Kind of assay: follistatin binders on small-molecule microarrays, primary screen, biochemical, small-molecule microarray, 635/667 nm fluorescence (AID 1132). As to conditions: FST binding, 635 nm fluorescence, higher = more signal.
Assay [6] addresses Fibroblast growth factor 2 (Homo sapiens) (UniProt P09038). Kind of assay: FGF2 binders on small-molecule microarrays, primary screen, biochemical, small-molecule microarray, 635/667 nm fluorescence (AID 1133). The note with it: small-molecule microarray binding, FGF2, fluorescence 635/667; higher = more signal.
Assay [7] can be described thus: mitochondrial membrane potential change in A549 cells, profiling panel, cell-based, JC-1 fluorescence, basal, 24 h, 100 nL (AID 1138).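 Also: A549 lung adenocarcinoma cells under basal conditions with no added stimulus; test concentration not given here.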 As to conditions: higher = more signal.
A further assay deals with Lefty1. The experiment in a line: Lefty1 binders on small-molecule microarrays, primary screen, biochemical, small-molecule microarray, 635/667 nm fluorescence (AID 1139). The note with it: small-molecule microarray binding, fluorescence 635/667; higher = more signal.
Assay [8] relates to wheat germ agglutinin (Triticum aestivum), Alexa647-labelled. The experiment in a line: wheat germ agglutinin binders on compound microarrays, profiling panel, artefact control for SMM control-protein annotation, biochemical, small-molecule microarray, 635/667 nm fluorescence (AID 1140).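 Also: score merges 667 nm feature emission with signal to noise over triplicate slides.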 As to conditions: WGA-A647 binding, 635 nm fluorescence, higher = more signal.
For assay [9], the target named is Luciferin 4-monooxygenase (Photinus pyralis) (UniProt P08659). The experiment in a line: firefly luciferase enzyme inhibitors, primary screen, biochemical, luminescence, purified enzyme, 2006 set (AID 1141).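 Also: cell-free assay with purified firefly luciferase at 100 ng per well in PBS; test concentration not given here.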 The note with it: SteadyGlo luminescence, 30 min, higher = more signal, called active from +8 up or from −8 down.
Luciferin 4-monooxygenase (Photinus pyralis), sequence (P08659 whole entry, looked up): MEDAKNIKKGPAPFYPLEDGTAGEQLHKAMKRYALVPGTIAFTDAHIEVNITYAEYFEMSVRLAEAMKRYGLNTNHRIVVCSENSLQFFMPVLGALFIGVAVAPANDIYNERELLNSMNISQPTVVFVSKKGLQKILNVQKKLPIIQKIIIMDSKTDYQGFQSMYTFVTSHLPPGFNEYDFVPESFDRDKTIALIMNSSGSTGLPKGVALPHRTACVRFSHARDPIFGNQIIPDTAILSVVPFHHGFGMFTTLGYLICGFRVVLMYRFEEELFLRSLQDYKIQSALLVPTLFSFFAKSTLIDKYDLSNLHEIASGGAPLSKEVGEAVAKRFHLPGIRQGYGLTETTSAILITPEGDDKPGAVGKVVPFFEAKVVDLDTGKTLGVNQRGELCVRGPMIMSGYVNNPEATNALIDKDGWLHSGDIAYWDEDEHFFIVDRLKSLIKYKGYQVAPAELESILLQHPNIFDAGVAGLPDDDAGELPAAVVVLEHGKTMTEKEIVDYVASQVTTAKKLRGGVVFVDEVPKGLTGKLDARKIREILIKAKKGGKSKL

Fibroblast growth factor 2 (Homo sapiens), sequence (P09038 whole entry, looked up): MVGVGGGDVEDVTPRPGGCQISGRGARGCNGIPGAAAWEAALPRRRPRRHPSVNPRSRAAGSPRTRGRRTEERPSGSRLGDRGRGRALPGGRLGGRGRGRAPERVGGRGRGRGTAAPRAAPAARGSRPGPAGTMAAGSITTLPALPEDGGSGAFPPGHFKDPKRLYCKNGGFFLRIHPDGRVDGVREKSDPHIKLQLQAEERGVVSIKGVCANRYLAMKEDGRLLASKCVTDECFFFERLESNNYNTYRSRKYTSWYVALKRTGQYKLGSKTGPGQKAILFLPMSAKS
Focal adhesion kinase 1 (Homo sapiens), sequence (Q05397 whole entry, looked up): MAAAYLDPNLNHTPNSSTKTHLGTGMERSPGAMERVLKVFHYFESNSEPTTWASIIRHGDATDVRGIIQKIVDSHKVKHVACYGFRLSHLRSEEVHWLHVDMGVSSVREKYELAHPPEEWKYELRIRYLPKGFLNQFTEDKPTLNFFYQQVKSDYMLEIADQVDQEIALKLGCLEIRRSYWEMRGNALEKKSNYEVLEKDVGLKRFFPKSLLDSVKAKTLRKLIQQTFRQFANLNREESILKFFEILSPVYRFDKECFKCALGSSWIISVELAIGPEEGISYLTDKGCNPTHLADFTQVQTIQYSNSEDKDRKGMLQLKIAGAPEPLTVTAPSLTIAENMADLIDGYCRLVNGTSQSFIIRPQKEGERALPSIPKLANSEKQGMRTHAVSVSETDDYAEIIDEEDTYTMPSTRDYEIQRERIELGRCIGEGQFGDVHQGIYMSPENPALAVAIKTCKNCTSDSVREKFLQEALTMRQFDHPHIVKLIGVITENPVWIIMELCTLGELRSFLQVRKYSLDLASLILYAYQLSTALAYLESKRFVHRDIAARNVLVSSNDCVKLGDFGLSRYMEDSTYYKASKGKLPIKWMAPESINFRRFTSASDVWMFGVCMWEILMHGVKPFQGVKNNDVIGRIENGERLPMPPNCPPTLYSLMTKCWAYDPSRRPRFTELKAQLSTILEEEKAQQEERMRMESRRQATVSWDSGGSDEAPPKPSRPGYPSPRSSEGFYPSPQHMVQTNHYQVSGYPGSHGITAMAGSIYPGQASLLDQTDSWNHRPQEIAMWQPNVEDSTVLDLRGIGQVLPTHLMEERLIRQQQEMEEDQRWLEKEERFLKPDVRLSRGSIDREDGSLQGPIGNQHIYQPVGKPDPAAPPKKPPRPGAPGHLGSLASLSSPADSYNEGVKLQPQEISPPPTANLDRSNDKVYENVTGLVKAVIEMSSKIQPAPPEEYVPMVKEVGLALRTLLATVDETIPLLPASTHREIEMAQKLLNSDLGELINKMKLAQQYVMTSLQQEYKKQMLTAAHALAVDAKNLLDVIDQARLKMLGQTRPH
Follistatin (Homo sapiens), sequence (P19883 whole entry, looked up): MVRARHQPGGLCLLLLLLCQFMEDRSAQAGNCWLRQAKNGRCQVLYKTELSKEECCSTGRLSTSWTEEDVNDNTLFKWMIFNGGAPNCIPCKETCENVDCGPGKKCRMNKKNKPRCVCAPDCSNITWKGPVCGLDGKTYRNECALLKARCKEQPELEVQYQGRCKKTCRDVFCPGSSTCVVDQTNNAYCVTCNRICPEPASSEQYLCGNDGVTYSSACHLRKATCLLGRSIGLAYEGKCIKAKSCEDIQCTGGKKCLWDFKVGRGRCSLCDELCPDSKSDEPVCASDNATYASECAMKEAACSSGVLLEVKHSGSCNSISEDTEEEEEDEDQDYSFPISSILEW

Turning to `COCCOC(=O)N1C(=O)[C@@]2(c3cc(C#Cc4ccc(OC)cc4)ccc31)[C@H](C(=O)NC[C@H](O)c1ccccc1)[C@H]1C(=O)O[C@H](c3ccccc3)[C@H](c3ccccc3)N1[C@@H]2c1ccc(O)cc1`, the composite z-score in [1] stood at 0.933; in assay [2], 1.16; in assay [3], 0.33; in assay [4], 0.912; in assay [5] it was 1.16; in [6], 1.01. In addition, the composite z-score is 1.19 in the assay on Lefty1 and 0.666 in [8]. In addition, the z-score in assay [7] was -1.47; in assay [9], 0.273 (inactive).
In the case of `C=C(COC)/C(=C/C[C@@H](OC(=O)c1ccncc1)c1ccc(OCCO)cc1)c1cnc2ccccc2c1`, the composite z-score came out at 0.866 in assay [1]; 1.13 in [2]; 0.0089 in assay [3]; 0.94 in [4]; 1.46 in assay [5]; 1.74 in [6]. In addition, the composite z-score was 1.49 with Lefty1 and 0.798 in [8]. Besides, the z-score in assay [7] is 0.703; in assay [9], -2.4 (inactive).
Regarding `C=C(C(=O)CC[C@H](OC(C)=O)c1cccc(OCCO)c1)C(C)C`, the composite z-score was -0.734 in [1]; -1.35 in assay [2]; -0.311 in assay [3]; -0.0681 in assay [4]; -0.791 in [5]; -0.883 in assay [6]. Besides, the composite z-score in the assay with Lefty1 was -0.638; in assay [8] it was 0.335. The figures for the z-score in [7] and in [9] were -0.6 and -0.0654 (inactive), respectively.
Turning to `CC=CC(O)C1C=CC2C(=O)N(C)C(=O)C2N1Nc1ccc([N+](=O)[O-])cc1[N+](=O)[O-]` (stereo not given), the composite z-score is 2.66 in assay [1]; -0.935 in assay [2]; 0.247 in assay [3]; -1.22 in assay [4]; -0.0096 in [5]; -0.582 in [6]. Further, the composite z-score with Lefty1 was 0.0657; in [8] it was -0.0025. Also, the z-score in assay [7] was 0.533; in [9], -0.419 (inactive).
Regarding `C=C(C(=O)CC[C@H](OC(=O)c1cccnc1)c1cccc(OCCO)c1)C(C)C`, the composite z-score was 0.0024 in assay [1]; -0.498 in assay [2]; -0.136 in assay [3]; -0.744 in [4]; -1.01 in assay [5]; -0.464 in [6]. Besides, the composite z-score with Lefty1 was 0.0695; in [8] it was -0.168. Further, the z-score in [7] is 0.838; in assay [9], -0.894 (inactive).
Turning to `CCN(CC)c1ccc(N2CC=CC34O[C@@H]5/C=C\CCC(C)OC(=O)C5[C@H]3C(=O)N(CCO)[C@@H]4C2=O)cc1` (stereo not given in full), the composite z-score was 2.08 in assay [1]; -0.204 in [2]; 0.235 in [3]; -1.45 in assay [4]; -0.69 in [5]; -0.734 in assay [6]. Further, the composite z-score in the assay with Lefty1 is -0.171; in [8], 0.144. In addition, the z-score in assay [7] is 0.431; in [9], -0.801 (inactive).
With `O=C1c2ccccc2[C@@]2(Cc3ccccc3N(C3CC3)C2=O)[C@H](c2ccc(CO)cc2)N1C1CCCCC1`, the composite z-score is -1.14 in [1]; -0.729 in [2]; -0.375 in assay [3]; -0.624 in assay [4]; -0.667 in assay [5]; -0.329 in [6]. Besides, the composite z-score in the assay on Lefty1 is -0.825; in assay [8], 0.637. Besides, the z-score in [7] was 0.306; in assay [9], 0.429 (inactive).
With `C[C@H]1C2=C3C(CC[C@H]4C(OCc5ccc(F)cc5C(F)(F)F)OC[C@](C)([C@@H]34)N(C(=O)OC(C)(C)C)C2)C2COC(=O)OCC21` (stereo not given in full), the composite z-score was 2.42 in assay [1]; 1.16 in assay [2]; 1.46 in assay [3]; 0.96 in assay [4]; 0.856 in assay [5]; -1.5 in [6]. In addition, the composite z-score is -0.225 in the assay with Lefty1 and 0.792 in [8]. In addition, the z-score in [7] is 1.75; in assay [9] it was 1.85 (inactive).
Take `C=CC[C@@]1(C(=O)N2CCCCC2)N=C(c2ccc(OCCCO)cc2)O[C@@H]1c1ccccc1`: the composite z-score in assay [1] was 2.8; in [2] it was 1.2; in assay [3], 1.58; in [4] it was 0.935; in assay [5], 0.939; in assay [6], 0.0286. In addition, the composite z-score in the assay with Lefty1 was -0.034; in [8], 1.08. The z-score in assay [7] is 1.9; in assay [9], -0.952 (inactive).
Consider `Cc1ccc(S[C@]2(C(=O)NC(C)C)CC(=O)N(C3Cc4ccccc4C3)[C@@H]2c2ccc(CO)cc2I)cc1`, for which the composite z-score in assay [1] is -0.641; in assay [2], -0.597; in assay [3], -0.602; in assay [4], -0.779; in assay [5], -0.172; in assay [6] it was 0.188. Further, the figures for the composite z-score (with Lefty1; in [8]) were -2.2 and -0.412, respectively. Besides, the z-score in assay [7] is 1.37; in [9], 0.507 (inactive).
For the compound `O=c1cccc(-c2ccc(C(F)(F)F)cc2)o1`, the composite z-score is 0.728 in assay [1]; -0.955 in assay [2]; -0.136 in assay [3]; -1.1 in assay [4]; -0.398 in assay [5]; -0.41 in assay [6]. Further, the figures for the composite z-score (in the assay with Lefty1; in [8]) were -1.03 and -0.399, respectively. Further, the values for the z-score in assay [7] and in assay [9] were 0.77 and 0.854 (inactive), respectively.
For `[N-]=[N+]=NCc1ccccc1C[C@@]1(C(=O)N2CCCCC2)N=C(c2ccc(OCCCO)cc2)O[C@@H]1c1ccccc1N=[N+]=[N-]`, the composite z-score in assay [1] amounted to 1.4; in assay [2] it was 1.14; in [3], 0.759; in [4] it was 0.769; in assay [5], 0.249; in assay [6] it was 0.157. The composite z-score with Lefty1 is -0.162; in assay [8], 0.885. The results for the z-score in assay [7] and in [9] were 1.25 and -6.07 (inactive), respectively.
With `CN(C)C(=O)[C@]1(CCC(=O)OC(C)(C)C)N=C(c2ccc(OCCCO)cc2)O[C@@H]1c1ccccc1`, the composite z-score is 2.57 in assay [1]; 1.27 in [2]; 0.712 in assay [3]; 0.97 in [4]; 0.562 in assay [5]; 0.399 in [6]. The values for the composite z-score (in the assay with Lefty1; in [8]) were -0.781 and 0.448, respectively. Further, the z-score in assay [7] is 1.58; in [9] it was -1.41 (inactive).
For `CN(C)CCCNC(=O)[C@@H]1c2ccccc2C(=O)N(CC23CC4CC(CC(C4)C2)C3)[C@H]1c1ccc(CO)cc1`, the composite z-score was 2.44 in assay [1]; 1.27 in assay [2]; 0.0169 in assay [3]; 0.954 in assay [4]; 1.21 in assay [5]; 0.788 in assay [6]. For the same compound, the composite z-score with Lefty1 came out at 1.26; in [8] it was 0.665. For the same compound, the z-score in assay [7] is 1.36; in assay [9], 0.717 (inactive).
Regarding `CC(C)CCC[C@@H](C)[C@H]1CC[C@@]2(C)C3=C(CC[C@]12C)[C@@]1(C)CC[C@H](OC(=O)c2ccc(Br)cc2)C(C)(C)C1CC3` (stereo not given in full), the composite z-score in assay [1] was -0.242; in [2], 0.595; in [3], -0.172; in assay [4], 0.487; in assay [5], 0.485; in assay [6], 0.508. Also, the composite z-score stood at 0.573 in the assay on Lefty1 and 0.538 in assay [8]. Further, the z-score in assay [7] is 0.367; in assay [9], -1.28 (inactive).
As to `C[C@]1(C(=O)NCCN2CCOCC2)c2ccccc2C(=O)N(Cc2ccc(OC(F)(F)F)cc2)[C@H]1c1ccc(CO)cc1`, the composite z-score was 2.24 in assay [1]; 0.634 in assay [2]; -0.108 in assay [3]; 0.915 in [4]; 0.536 in [5]; -0.38 in [6]. For the same compound, the results for the composite z-score (with Lefty1; in assay [8]) were -0.355 and 0.55, respectively. For the same compound, the z-score in [7] is 1.68; in assay [9] it was -0.0852 (inactive).
For `CON(C)C(=O)C=C1C[C@@H](c2cccc(Cl)c2)O[C@@H](c2cccc(Cl)c2)O1`, the composite z-score amounted to 1.15 in assay [1]; 0.878 in assay [2]; 0.441 in assay [3]; 0.472 in assay [4]; 0.412 in [5]; 0.372 in [6]. Moreover, the composite z-score in the assay on Lefty1 is 0.669; in [8], 0.462. Further, the figures for the z-score in [7] and in [9] were 3.69 and -0.344 (inactive), respectively.
